Screening data: PubChem, Buhrlage Lab, Dana-Farber Cancer Institute and Novartis Institutes for BioMedical Research (Cambridge, Mass)
This is a sample that favours compounds with a hit; in the whole collection about 13% have one here.
USP28 block: blocks human USP28 ubiquitin-rhodamine cleavage; Q96RU2; purified USP28, Ub-rhodamine cleavage fluorescence, 30 min; inhibition, % at 25 µM; actives 3% (n = 47,000); AID 1645857
Target sequence (Q96RU2 whole entry, looked up): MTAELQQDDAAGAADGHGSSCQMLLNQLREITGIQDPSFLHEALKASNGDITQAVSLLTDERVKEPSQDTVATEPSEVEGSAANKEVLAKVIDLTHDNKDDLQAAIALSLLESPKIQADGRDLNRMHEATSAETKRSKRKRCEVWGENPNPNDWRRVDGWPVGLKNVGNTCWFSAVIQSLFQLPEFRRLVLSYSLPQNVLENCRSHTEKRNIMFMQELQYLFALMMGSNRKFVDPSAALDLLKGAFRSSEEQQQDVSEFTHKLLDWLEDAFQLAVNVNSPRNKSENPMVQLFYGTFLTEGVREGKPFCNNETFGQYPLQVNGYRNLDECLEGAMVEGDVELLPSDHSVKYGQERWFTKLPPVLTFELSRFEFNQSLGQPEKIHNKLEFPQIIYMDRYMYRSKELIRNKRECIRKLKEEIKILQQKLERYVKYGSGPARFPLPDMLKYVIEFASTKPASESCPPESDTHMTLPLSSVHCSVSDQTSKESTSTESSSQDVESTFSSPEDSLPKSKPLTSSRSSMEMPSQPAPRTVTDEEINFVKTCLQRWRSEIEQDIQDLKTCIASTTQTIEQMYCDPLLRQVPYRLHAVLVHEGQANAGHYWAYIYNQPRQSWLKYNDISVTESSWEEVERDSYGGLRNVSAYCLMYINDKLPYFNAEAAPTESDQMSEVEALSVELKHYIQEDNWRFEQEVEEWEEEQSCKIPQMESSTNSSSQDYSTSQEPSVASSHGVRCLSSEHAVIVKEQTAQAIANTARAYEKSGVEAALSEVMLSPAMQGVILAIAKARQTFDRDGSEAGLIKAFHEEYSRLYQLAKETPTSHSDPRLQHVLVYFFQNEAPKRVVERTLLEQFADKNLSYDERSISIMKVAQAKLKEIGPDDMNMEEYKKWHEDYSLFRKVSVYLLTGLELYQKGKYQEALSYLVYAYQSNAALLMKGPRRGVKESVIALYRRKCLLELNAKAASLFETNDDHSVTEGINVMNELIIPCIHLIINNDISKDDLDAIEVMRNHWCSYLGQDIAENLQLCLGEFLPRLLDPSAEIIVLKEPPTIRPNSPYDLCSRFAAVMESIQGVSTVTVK
USP10 block: inhibitors of human USP10 deubiquitinase; actives 1.1% (n = 47,000); purified USP10, Ub-rhodamine fluorescence, 60 min; inhibition, % at 20 µM; AID 1645856
USP8 block: inhibitors of human USP8 deubiquitinase; P40818; purified USP8, Ub-rhodamine cleavage fluorescence, 30 min; inhibition, % at 20 µM; actives 4.2% (n = 47,000); AID 1645853
USP30 block: blocks human USP30 ubiquitin-rhodamine cleavage; purified USP30, Ub-rhodamine cleavage fluorescence; inhibition, % at 25 µM; actives 5.3% (n = 47,000)
USP17 block: human USP17-like deubiquitinase inhibition; purified USP17, Ub-rhodamine cleavage fluorescence, 3 h; AID 1645855; inhibition, % at 50 µM; actives 6.5% (n = 47,000)
OTUD3 inh: human OTUD3 deubiquitinase inhibition; purified OTUD3, Ub-rhodamine fluorescence, 2 h; actives 0.7% (n = 47,000); Q5T2D3; inhibition, % at 25 µM
Each line names hits and unclear results; the compound was inactive in the other large screens. Rule as the data show it: active = inhibition above about 30%; inactive = the rest.

Cc1cc(-c2cnc(N3CCCCC3)nc2[C@@H]2CCCO2)on1	none
Cc1cccc2nnc(N3CCCC(C(=O)Nc4ccccc4)C3)n12 (centres undefined)	none
O=C(Cn1cc(C(=O)C2CC2)c2ccccc21)NCc1ccc2c(c1)OCO2	USP28 block 51.1, USP8 block 69.4, USP17 block 82.5
CC(C)(C)c1ccc(/C=C/C(=O)Nc2ccc3c(c2)OCCO3)cc1	USP28 block 34
O=C(c1nnn(-c2ccccc2)n1)N1CCC(Cc2ccccc2)CC1	USP28 block 39, USP30 block 31
COc1cccc(CNCC(O)(c2ccccc2)c2ccc(Cl)cc2)c1 (centres undefined)	none
Cn1cc(CN[C@H]2[C@H](O)[C@H](O)C[C@@H]2c2ccc(C(F)(F)F)nc2)cn1	USP8 block 42
COc1ccc(OC)c(NC(=O)c2cnc(NCc3ccccc3F)nc2C)c1	USP8 block 33
Cc1ccc(N2CC(C(=O)N3CCC(c4noc(-c5ccccc5)n4)CC3)CC2=O)cc1C (centres undefined)	none
N#Cc1ccc(CN2CCCC(N3CCOCC3)C2=O)cc1 (centres undefined)	none
COC(=O)c1cc2sccc2n1CC(=O)Nc1ccc(OC)c(OC)c1OC	none
Cc1ccccc1S(=O)(=O)N=C(Nc1ccccn1)c1ccccc1	none
CCCCC[C@H](O)/C=C/C=C/CCCCCCCC(=O)O	none
CCN1CCN(C(=O)c2nc(-c3cnccn3)no2)CC1	none
Cc1ccc(S(=O)(=O)NCCn2c(N)c(C#N)c3nc4ccccc4nc32)cc1	USP8 block 65, USP17 block 40
Cc1ccccc1Cn1nnc2c(=O)n(Cc3nc(-c4ccccc4)no3)cnc21	none
Cc1ccc(S(=O)(=O)N2CCCCC2C(=O)Nc2nc3ccc(S(C)(=O)=O)cc3s2)cc1 (centres undefined)	none
O=C(NC1CCCCC1)C1CC(=O)N(c2cccc(-c3noc(-c4cccs4)n3)c2)C1 (centres undefined)	USP17 block 39 (no result: USP28 block, USP30 block)
COc1ccc(NC(=O)C2CC2)cc1NS(=O)(=O)c1ccc(F)cc1	none
Cc1cnnn1-c1ccc(C(=O)Nc2ccc(Cl)cc2)cc1	USP28 block 50, USP30 block 58, USP17 block 45
CC(=O)NCC(=O)N1CCCC(c2ccnc(Nc3ccc(C)cn3)n2)C1 (centres undefined)	none
O=C(CC1N=C(N2CCN(c3ccccc3)CC2)NC1=O)Nc1ccc(Cl)cc1 (centres undefined)	none
COC(=O)CNC(=O)c1cnc(Nc2ccccc2OC)c2ccccc12	USP17 block 30.8
CCn1cc(NC(=O)CN2CCC3(CC=CCOC3)CC2)c(C)n1	OTUD3 inh 46
CC(=O)Nc1ccc(C(=O)N[C@@H]2[C@@H](c3ccccc3)[C@@H](CO)N3CCC[C@H]23)cc1	none
CCN(CC)C(=O)C1CCN(S(=O)(=O)c2ccc3c(c2)CCCC3)CC1	none
Cc1ccc(O)c(NC(=O)c2cc(C(C)C)on2)c1	none
Cc1nc(SCC(=O)c2ccc(F)cc2)c2oc3ccccc3c2n1	none
CCOC(=O)c1c(C)nc2c(c1-c1ccccc1)C(=O)CC(C)(C)C2	none
COc1ccc(NC(=O)CCNS(=O)(=O)c2ccc3c(c2)CCC(=O)N3)cc1Cl	none
O=C(CN1CCN(C(=O)c2ccc(-c3ccc(F)cc3)o2)CC1)NC1CC1	none
COC(=O)c1cc2sccc2n1CC(=O)Nc1cccc(SC)c1	USP30 block 36
COc1ccccc1C1CC(c2ccccc2)N(C(=O)CC(C)C)c2ncnn21 (centres undefined)	USP30 block 31
CC(C)c1ccc(N(C(=O)CCCC(=O)Nc2ccccn2)C(C(=O)NC2CCCC2)c2ccc(Cl)cc2)cc1 (centres undefined)	none
Cn1c(NCc2ccc3c(c2)OCO3)nc(=O)n(-c2ccccc2)c1=O	none
Cc1ccccc1Cn1cc(S(=O)(=O)N2CCCCCC2)ccc1=O	USP30 block 37
O=C(COc1ccc(Cl)cc1)NCc1nnc(SCC(=O)NCc2ccc3c(c2)OCO3)o1	USP17 block 70
Cc1nc(SCc2ccc(Cl)cc2Cl)c2oc3ccccc3c2n1	none
Cc1ccc2nc(CCc3ccc(NS(=O)(=O)c4cccc(Cl)c4)cc3)[nH]c2c1	USP28 block 36.7
Cn1cccc1C(=O)Nc1cnn(-c2ncc(N3CCCC3)cn2)c1	USP17 block 31
C/C1=C\CCC(C)C(O)CC(O)C(C)C(O)CCC(C)C(O)CC2(O)OC(CC(OC(=O)CC(=O)O)CC(O)CC(O)CC(O)C(C)C(O)/C=C/C(C)C(C(C)CCCCCCCCN=C(N)N)OC1=O)CC(O)C2O (centres undefined)	USP28 block 50.7
Cn1cc(C(=O)O)c(S(=O)(=O)N2CCOCC2)n1	none
Cc1ccc(S(=O)(=O)N2CCC(OCc3nc(C)no3)CC2)cc1	none
CC(=O)Nc1ccc(-n2cnc(C(=O)N3CCCCCC3)c2)nc1	none
O=C(CCC1CCCN(c2cc(NC3CC3)ncn2)C1)Nc1ccccc1 (centres undefined)	none
COc1ccccc1CC(=O)N1CCC(Cc2ccccc2)CC1	USP30 block 36
COc1ccc(C(=O)CN2C(=O)CCSc3ccc(Cl)cc32)cc1	none
O=S1(=O)NC(=NCCc2cccc(F)c2)c2ccccc21	USP30 block 34, USP17 block 49
COc1cc(/C=C/C(=O)OCC(=O)Nc2ccc([N+](=O)[O-])cc2OC)ccc1O	USP28 block 84, USP10 block 51, USP8 block 55, USP30 block 66, OTUD3 inh 47 (no result: USP17 block)
O=C(CNS(=O)(=O)c1ccc(F)cc1)N1CCCC(c2nnc3ccccn23)C1 (centres undefined)	USP28 block 51.3, USP8 block 57.0
COc1cccc(N2CC(C)Cn3c2nc2c3c(=O)n(CC(=O)OCc3ccccc3)c(=O)n2C)c1 (centres undefined)	USP30 block 39
CCN(CC)c1cc(C)c2cc(NC(=O)c3ccncc3)ccc2n1	USP28 block 70.9
COc1ccc(NC(=O)CCN2CCN(c3ccccc3OC)CC2)cc1	none
COc1cccc(C(=O)Nc2ccc3nc(N4CCN(c5ncccn5)CC4)cc(C)c3c2)c1OC	USP8 block 59, USP30 block 85, USP17 block 59
CC1(C(=O)NC2CCCCCC2)Cc2ccccc2C(=O)N1CCN1CCOCC1 (centres undefined)	USP30 block 35.4
O=C(Nc1nc(C(=O)N2CCN(C(=O)c3ccco3)CC2)co1)C1CC1	none
COCC1CN(C(=O)c2cccn2C)Cc2cn(CC3CC3)nc21 (centres undefined)	none
Cc1nn(C)cc1S(=O)(=O)N1[C@@H](c2ccccc2)C[C@@]2(C)[C@@H](O)[C@H](O)CCC[C@@H]12	none
Cc1ccc(CNC(=O)c2nc(-c3cn(-c4ccccc4)nc3C)no2)cc1	none
Cc1cc(=O)n(CC(=O)Nc2cccc(F)c2)c(N2CCCC2)n1	none
COc1ccc(CNC(=O)Cn2c(=O)[nH]c3c(-c4ccccc4F)c[nH]c3c2=O)cc1	USP8 block 86.5
Cc1cccc(S(=O)(=O)Nc2ccc(N3CCN(C)CC3)c(C(=O)O)c2)c1	USP8 block 88.9
CC(Cc1ccccc1)NC(=O)CSc1nc(N)c2c3c(sc2n1)COC(C)(C)C3 (centres undefined)	none
